How the values were obtained:
Assay in all cases: PBM binding z-score (relative to random genomic background probes); higher = stronger binding; sequences stand for … in GC…GCGATTGACAGCGTAGAATGAAGG
[1] = system: FXR:RXRa (NR concentration 270 nM, RXRa partner concentration 90 nM)
Procedure, shortened: (§1)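 Binding z-scores take random background probes as their reference. They come from custom Agilent 4×180K protein-binding microarrays incubated 1 h with ligand-free nuclear receptor dimers, with antibodies against each partner (one per run) detecting binding. Scanned fluorescence was regression-normalized.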

[2] = system: LXRa:RXRa (NR concentration 270 nM, RXRa partner concentration 90 nM)
Procedure, shortened: as §1

[3] = system: LXRa homodimer (NR concentration 270 nM)
Procedure, shortened: as §1

[4] = system: LXRb:RXRa (NR concentration 270 nM, RXRa partner concentration 90 nM)
Procedure, shortened: as §1

[5] = system: LXRb homodimer (NR concentration 270 nM)
Procedure, shortened: as §1

[6] = system: PPARa:RXRa (NR concentration 270 nM, RXRa partner concentration 90 nM)
Procedure, shortened: as §1

[7] = system: PPARg:RXRa (NR concentration 180 nM, RXRa partner concentration 90 nM)
Procedure, shortened: as §1

[8] = system: PPARg:RXRa 270nM:90nM, anti-RXR (NR concentration 270 nM, RXRa partner concentration 90 nM)
Procedure, shortened: as §1

[9] = system: PPARg:RXRa 30nM:10nM, anti-RXR (NR concentration 30 nM, RXRa partner concentration 10 nM)
Procedure, shortened: as §1

[10] = system: PPARg:RXRa 90nM:30nM, anti-RXR (NR concentration 90 nM, RXRa partner concentration 30 nM)
Procedure, shortened: as §1

[11] = system: PPARg:RXRa DBDmut IVT, anti-RXR (DBD mutation: RXRa K156A/R161A, NR concentration 270 nM, RXRa partner concentration 90 nM)
Procedure, shortened: as §1

[12] = system: PPARg:RXRa IVT, anti-PPARg (NR concentration 270 nM, RXRa partner concentration 90 nM)
Procedure, shortened: as §1

[13] = system: PPARg DBDmut:RXRa IVT, anti-PPARg (DBD mutation: PPARg1 K132A/R137A, NR concentration 270 nM, RXRa partner concentration 90 nM)
Procedure, shortened: as §1

[14] = system: PPARg DBDmut IVT, anti-PPARg (DBD mutation: PPARg1 K132A/R137A, NR concentration 270 nM)
Procedure, shortened: as §1

[15] = system: PPARg homodimer (NR concentration 180 nM)
Procedure, shortened: as §1

[16] = system: PXR:RXRa (NR concentration 270 nM, RXRa partner concentration 90 nM)
Procedure, shortened: as §1

[17] = system: PXR homodimer (NR concentration 270 nM)
Procedure, shortened: as §1

[18] = system: RARa:RXR (NR concentration 270 nM, RXRa partner concentration 90 nM)
Procedure, shortened: as §1

[19] = system: RARa homodimer (NR concentration 270 nM)
Procedure, shortened: as §1

[20] = system: RARb:RXRa (NR concentration 270 nM, RXRa partner concentration 90 nM)
Procedure, shortened: as §1

Sequence | PBM binding z-score [1] | PBM binding z-score [2] | PBM binding z-score [3] | PBM binding z-score [4] | PBM binding z-score [5] | PBM binding z-score [6] | PBM binding z-score [7] | PBM binding z-score [8] | PBM binding z-score [9] | PBM binding z-score [10] | PBM binding z-score [11] | PBM binding z-score [12] | PBM binding z-score [13] | PBM binding z-score [14] | PBM binding z-score [15] | PBM binding z-score [16] | PBM binding z-score [17] | PBM binding z-score [18] | PBM binding z-score [19] | PBM binding z-score [20]
TAGCCTAGGTCAAGGGCCAGTATACCACGCGAAC | 4.16 | 3.02 | 0.0881 | 2.2 | -0.716 | 3.87 | 4.52 | 4.61 | 1.8 | 3.59 | 1.71 | 3.19 | -0.167 | -0.743 | 1.63 | 1.28 | -0.234 | 2.31 | -0.242 | 3.96
CGAACTAGGTCAGCACAGGACAGTGAAGGATGAT | 1.86 | 1.18 | -0.345 | 0.466 | -0.737 | 3.51 | 6.07 | 5.31 | 2.4 | 4.32 | 7.7 | 7.61 | 0.871 | 0.245 | 1.37 | 1.42 | -0.395 | 1.03 | 0.213 | 3.65
CCTGGCAGGCCAATCTGGGTCACTCAAGGCTTGA | 0.937 | 0.927 | -0.703 | 0.276 | -1.26 | 2.69 | 1.37 | 2.06 | -0.284 | 1.22 | 3.55 | 4.78 | -0.588 | -0.975 | 0.0231 | 0.725 | -0.786 | 1.11 | -1.09 | 1.64
GCTATTACTTGAAAGGGCAACCGAATGATTCTCG | 0.128 | 0.738 | 0.277 | 0.831 | 0.248 | 1 | 0.583 | 0.184 | 0.177 | 0.0562 | 0.661 | 0.239 | -0.509 | 0.326 | 0.811 | 0.499 | -0.0796 | 0.627 | 0.826 | 2.17
TCGAGTAGGTTAGGGGCATTCAGAATGGCGTCGA | 0.42 | 0.257 | -0.31 | 0.672 | -0.239 | 1.39 | 0.676 | 1.98 | 1.13 | 1.76 | 1.95 | 1.44 | -0.138 | -0.987 | 1.13 | 0.245 | 0.264 | 0.141 | -0.19 | 1.13
CAAACTAGGTCACAGAGGTCCAAGTCCGTGCGTA | 4.06 | 3.27 | 0.422 | 2.32 | 0.233 | 5.18 | 8.72 | 7.58 | 5.04 | 7.32 | 8.78 | 9.18 | 3.75 | 2.44 | 2.41 | 3.43 | 0.225 | 3.05 | 0.32 | 4.22
TCTTGTAGATCAAAGGTTAAGATAGCCGAAGCCT | 1.76 | 2.11 | 0.243 | 2.23 | 0.104 | 4.83 | 8.74 | 8.06 | 8.48 | 9.71 | 2.14 | 4.36 | 0.743 | 0.848 | 2.49 | 2.29 | -0.253 | 3.37 | 0.787 | 1.98
TCTCGGAGGACACGAAGCTCAGAGCTTTCCAGAG | 0.39 | -0.167 | -0.771 | -0.53 | -1.25 | -0.0868 | -0.122 | 0.617 | 1.74 | 1.27 | 1.41 | -0.21 | -1.23 | -1.14 | -0.926 | -0.254 | -0.712 | -0.204 | -0.988 | 1.24
GCGACTGGGGCATCAGCAGGCTACCATAACTTAA | -0.662 | -0.723 | -0.307 | -0.378 | -1.43 | 0.138 | 0.565 | 0.457 | -1.02 | -0.389 | 4.01 | 2.87 | -0.343 | -1.56 | -0.243 | -0.692 | -0.801 | -0.592 | -1.13 | 0.346
GCTTGTAGGTCAAGGTTAAGAAAGACTAAGCTAA | 5.3 | 4.01 | 0.371 | 3.16 | 0.186 | 5.37 | 9.1 | 7.63 | 6.21 | 7.79 | 7.82 | 8 | 2.05 | 1.01 | 1.99 | 2.52 | 0.226 | 3.43 | 1.18 | 4.32
GCTGATAGGTCAACTGATGGTCAGCTAAAGCTCG | 5.47 | 4.76 | 0.669 | 3.53 | 0.283 | 4.84 | 3.41 | 4.06 | 1.34 | 2.96 | 3.71 | 3.35 | -0.33 | -0.713 | 4.6 | 3 | -0.565 | 4.46 | 1.39 | 4.48
CCTAGTTGGTCAGGATGTCACACACCGGATATGA | -0.184 | -0.0235 | 0.256 | 0.227 | 0.348 | 0.0864 | 0.898 | 0.76 | -0.14 | 0.424 | 0.536 | 1.16 | 0.182 | 0.583 | 1.42 | 0.0986 | 0.254 | 0.0158 | 1.18 | 0.798
GCTTGTAGATCCAGGTTAAGAAAGACTAAGCTAA | -0.143 | -0.0321 | -0.394 | -0.191 | -0.462 | 0.491 | -0.204 | 0.0602 | -0.441 | -0.11 | 1.08 | 0.859 | 0.236 | -0.304 | 0.202 | -0.27 | -0.237 | 0.118 | 0.241 | 0.0746
CCTACTGGGCCAAAGGTCGTTGATTCCAATGCTC | 1.29 | 1.46 | -0.124 | 1.91 | -0.505 | 5.3 | 11.1 | 9.69 | 9.46 | 10.5 | 5.47 | 5.6 | 0.111 | -0.79 | 1.18 | 2.45 | 0.0615 | 3.09 | -0.377 | 1.97

— the supplement of paper PMC6555819
